From PubChem BioAssay AID1490 (National Center for Advancing Translational Sciences (NCATS), 2009) come the findings set out here.

“And” between values parts separate entries of the source, which are not always exact repeats. Equal entries are not always repeated. The whole screen tested about 310,000 compounds, of which about 11,000 (3.5%) were called active. Inconclusive results (about 4%) are left out. Calls follow the shape of the dose curve; as a rule, active = well fitted inhibition curve with a large enough effect; inconclusive = small, poorly fitted or top-dose-only effect, or another doubt; inactive = no such curve, though single readings can be large or run the other way. Only a selection was taken, and actives are over-represented in it overall.
Potency is read from the fitted curve at half-maximal effect.

In the experiment the target is 4'-phosphopantetheinyl transferase ffp (Bacillus subtilis) (UniProt Q9F4F7). As to the kind of experiment: qHTS Assay for Inhibitors of Bacillus subtilis Sfp phosphopantetheinyl transferase (PPTase).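 Also: the enzyme is Sfp with the accession as filed and its product quenches rhodamine fluorescence.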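 As to largest response in the series, negative = inhibition: 0% = enzyme reaction without inhibitor and -100% = no enzyme wells.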 The conditions noted are these: Biochemical Sfp PPTase activity. The essentials:
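Step 1, compound plus 15 nM Sfp-PPTase, 15 min, room temperature. Step 2, add rhodamine-CoA (5 uM) and BHQ-2-YbbR (12.5 uM). Step 3, read 525/598 nm fluorescence at 0 and 30 min.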
For `CCOP(=S)(OCC)C(O)CCCCCn1c(=O)c(F)cn(C2CCCO2)c1=O` (configuration not stated), the largest response in the series, negative = inhibition is 8.97% (inactive).

As for `O=C(Cc1ccccc1)N1CCN(C2CCCCCC2)CC1`, the largest response in the series, negative = inhibition was -9.44% (inactive).

For `C[C@@H]1C[C@@H]2O[C@H]2/C=C\C=C\C(=O)Cc2c(Cl)c(O)cc(O)c2C(=O)O1`, the Potency was 15.8 µM (active).

Turning to `c1csc(CN2CCCC3(CCNCC3)C2)n1`, the largest response in the series, negative = inhibition is 3.74% (inactive).

With `CN(C)/C=C(\C=[N+](C)C)c1[nH]ncc1[N+](=O)[O-]`, the largest response in the series, negative = inhibition is 0.787% (inactive).

`C=CCN1CCC2(C)c3cc(O)ccc3CC1[C@@H]2C` (some centres not stated): the largest response in the series, negative = inhibition is 3.98% (inactive).

In the case of `CNC(=O)Nc1ccc(C(O)(C(=O)OC)C(F)(F)F)cc1` (configuration not stated), the largest response in the series, negative = inhibition was 6.69% (inactive).

Regarding `Cc1ccnc(-n2c(C)cc(/C=C3\C(=O)NC(=S)N(C)C3=O)c2C)c1`, the Potency was 25.1 µM (active).

As for `CC1CCCCN1Cc1cccnc1` (configuration not stated), the largest response in the series, negative = inhibition is -23.2% (inactive).

For `c1ccc(N2CC[C@@]3(CCCNC3)C2)nc1`, the largest response in the series, negative = inhibition was -23.5% (inactive).

With `C[C@H]1C/C=C/[C@@H]2[C@@H]3O[C@]3(C)[C@@H](C)[C@H]3[C@H](Cc4ccccc4)NC(=O)[C@]32OC(=O)O/C=C/[C@](C)(O)C1=O`, the largest response in the series, negative = inhibition was -0.438% (inactive).

In the case of `O=[N+]([O-])c1ccc(C2C3C(c4ccccc4)=NC4(CCCCC4)N32)cc1` (configuration not stated), the largest response in the series, negative = inhibition is -4.07% (inactive).

With `CN=C(NC#N)NCCSCc1nc[nH]c1C`, the largest response in the series, negative = inhibition was 5.33% (inactive) and -12.8% (inactive) and 5.86% (inactive).

As for `O=C(N/N=C/c1ccc([N+](=O)[O-])o1)c1cc([N+](=O)[O-])cc([N+](=O)[O-])c1O`, the largest response in the series, negative = inhibition was -16.6% (inactive).

As for `O=C(OCC1O[C@@H](OC(=O)c2cc(O)c(O)c(O)c2)[C@@H](OC(=O)c2cc(O)c(O)c(O)c2)[C@@H](OC(=O)c2cc(O)c(O)c(O)c2)[C@@H]1OC(=O)c1cc(O)c(O)c(O)c1)c1cc(O)c(O)c(O)c1` (some centres not stated), the Potency is 25.1 µM (active).

On to `CCN1CC2C3CCC(C)(O3)C2C1` (configuration not stated), for which the largest response in the series, negative = inhibition was 13.8% (inactive).

In the case of `CC[N+]1(C)CCCC(OC(=O)C(O)(c2ccccc2)c2ccccc2)C1` (configuration not stated), the largest response in the series, negative = inhibition was 15.8% (inactive) and 11.5% (inactive).

For `C[C@]12CC[C@H](O)C[C@@H]1CC[C@H]1[C@H]2CC[C@]2(C)C(=O)CC[C@@H]12`, the largest response in the series, negative = inhibition was -1.51% (inactive) and 34.7% (inactive) and 1.49% (inactive).

For the compound `COc1cc(-n2c(=S)[nH]c3ccc(C)cc3c2=O)c(Cl)cc1Cl`, the largest response in the series, negative = inhibition is 4.46% (inactive).

On to `O=C1NC(=O)N(Cc2ccco2)C(=O)/C1=C\c1cccn1CCOc1ccccc1`, for which the Potency is 20 µM (active).

As to `Cc1ncsc1CCCl`, the Potency is 79.4 µM (active).

On to `CNC(=S)N/N=C1\C2CN3CCN(C2)CC1(c1ccccc1)C3`, for which the largest response in the series, negative = inhibition was -18% (inactive).

On to `CCOP(=O)(OCC)C(O)c1ccc(OC)cc1OC` (configuration not stated), for which the largest response in the series, negative = inhibition was 9.04% (inactive).

As for `CC(C)(C)c1ccc(CN2C(=O)CN=C(c3ccccc3)c3ccccc32)cc1`, the largest response in the series, negative = inhibition is -3.66% (inactive).

With `O=C(NC(c1ccc(Cl)cc1)P(=O)(Oc1ccccc1)Oc1ccccc1)OCc1ccccc1` (configuration not stated), the largest response in the series, negative = inhibition was 19.5% (inactive).

`C/C=C1\C2C=C(C)CC1(N)c1ccc(=O)[nH]c1C2` (configuration not stated): the largest response in the series, negative = inhibition is 24.3% (inactive).

Consider `CCOC(=O)C(O)(c1ccc(NC(=O)c2ccco2)c(OC)c1)C(F)(F)F` (configuration not stated), for which the largest response in the series, negative = inhibition was 3.62% (inactive).

Regarding `O=C(O)c1ccccc1NC(=O)C1C2CCC(O2)C1C(=O)O` (configuration not stated), the largest response in the series, negative = inhibition was 2.88% (inactive).

Take `Cc1ccc(-n2c(C)cc(/C=C3\C(=O)NC(=O)N(C)C3=O)c2C)cc1C`: the largest response in the series, negative = inhibition is -19.1% (inactive).

`CC[C@@H]1CN2CC[C@@H]1C[C@H]2[C@H](O)c1ccnc2ccc(OC)cc12`: the largest response in the series, negative = inhibition is 6.78% (inactive).

As to `O=c1[nH]c(=O)n(-c2ccccc2)c(O)c1C=NC12CN3CN(CN(C3)C1)C2`, the largest response in the series, negative = inhibition is -28% (inactive).

In the case of `N[C@H](Cc1o[nH]c(=O)c1Cl)C(=O)O`, the Potency was 79.4 µM (active).

In the case of `N#Cc1cc(Br)c(O)c(Br)c1`, the largest response in the series, negative = inhibition was 9.61% (inactive).

On to `O=C1CCc2cccc3c2N1CC3`, for which the largest response in the series, negative = inhibition was -2.12% (inactive).

For the compound `COc1cc2c(cc1OC)[C@@H]1C(=O)c3ccc(O)c(CC=C(C)C)c3OC1CO2` (some centres not stated), the largest response in the series, negative = inhibition was 0.512% (inactive).

For the compound `CCOC(=O)C1(CCc2ccccc2)CCN(Cc2ccco2)CC1`, the largest response in the series, negative = inhibition was -10.9% (inactive).

On to `COc1ccccc1N=Nc1c(O)[nH]c(=S)[nH]c1=O`, for which the largest response in the series, negative = inhibition is -20.4% (inactive).

`O=c1[nH]c(O)c(C=Nc2cc(F)cc(F)c2)c(=O)[nH]1`: the largest response in the series, negative = inhibition was -4.22% (inactive).

As to `COC1CC(OC2CC[C@@]3(C=O)C4CC[C@]5(C)C(C6=CC(=O)OC6)CC[C@@]5(O)C4CC[C@]3(O)C2)OC(C)C1O` (some centres not stated), the largest response in the series, negative = inhibition was 2.96% (inactive).

`O=c1c2ccccc2nc(-c2ccco2)n1-c1ccc(Br)cn1`: the largest response in the series, negative = inhibition is -3.04% (inactive).

As to `Cc1cccc(N2C(=O)NC(=O)/C(=C\c3cnn(-c4ccccc4)c3)C2=O)c1`, the Potency is 39.8 µM (active).

With `CC[N+]1(CCOC(=O)C(O)(c2ccccc2)c2ccccc2)CCCCC1`, the largest response in the series, negative = inhibition is 12% (inactive).

On to `O=C1NC(=O)N(Cc2ccco2)C(=O)/C1=C\c1ccc(-c2ccc(F)cc2)o1`, for which the Potency was 31.6 µM (active).

Turning to `Cc1cc(C=C2C(=O)NC(=O)NC2=O)c(C)n1-c1ccncc1`, the Potency was 56.2 µM (active).

`COC([CH2][Hg])CNC(=O)c1ccccc1OCC(=O)O` (configuration not stated): the Potency is 0.398 µM (active).

Regarding `O=c1oc2ccccc2c(O)c1C(c1ccccc1O)c1c(O)c2ccccc2oc1=O`, the largest response in the series, negative = inhibition was 9.81% (inactive).

`CNC(C)[C@@H](O)c1ccccc1` (some centres not stated): the largest response in the series, negative = inhibition is 20.7% (inactive).

For the compound `C=CCSSCC=C`, the largest response in the series, negative = inhibition is -26.6% (inactive).

As to `CC(C)(O)c1[se]c2ccccc2c1I`, the largest response in the series, negative = inhibition is -14.3% (inactive).

Consider `COc1ccc2[nH]cc(CCNCc3ccc(Br)cc3)c2c1`, for which the largest response in the series, negative = inhibition is -23.1% (inactive).

For `COc1ccc(C2CC(c3cccs3)=NN2c2nc(C)c(C(C)=O)s2)cc1OC` (configuration not stated), the Potency was 39.8 µM (active).

As to `CCc1nnc(NS(=O)(=O)c2ccc(N=Cc3c(O)n(-c4ccccc4)c(=O)[nH]c3=O)cc2)s1`, the largest response in the series, negative = inhibition was -8.17% (inactive).
